Measured values from PubChem BioAssay (NCI).
This is part of a sample that, as a whole, favours compounds with a hit. Of some 83,000 tested, about 20% had one in any assay.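 Each cell line was grown in a 96-well plate and treated with one concentration of compound for 48 hours. Values below 10 were considered active.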 A number with no mark means an inactive call. Activity calls are given as the source filed them.

Columns and labels:
Experiment in all cases: NCI-60 one-dose screen, 48 h (100 = growth as untreated, 0 = no growth, -100 = all killed)
Details in all cases: 10 µM unless noted
SK-MEL-2 melanoma = tested on: SK-MEL-2 melanoma
EKVX NSCLC = tested on: EKVX NSCLC
SN12C renal = tested on: SN12C renal
UO-31 renal = tested on: UO-31 renal
TK-10 renal = tested on: TK-10 renal
CAKI-1 renal = tested on: CAKI-1 renal
A498 renal = tested on: A498 renal
CCRF-CEM leukemia = tested on: CCRF-CEM leukemia
MOLT-4 leukemia = tested on: MOLT-4 leukemia
RPMI-8226 leukemia = tested on: RPMI-8226 leukemia
OVCAR-8 ovarian = tested on: OVCAR-8 ovarian
OVCAR-5 ovarian = tested on: OVCAR-5 ovarian
OVCAR-4 ovarian = tested on: OVCAR-4 ovarian
SK-OV-3 ovarian = tested on: SK-OV-3 ovarian
IGROV1 ovarian = tested on: IGROV1 ovarian
OVCAR-3 ovarian = tested on: OVCAR-3 ovarian
NCI/ADR-RES ovarian = tested on: NCI/ADR-RES ovarian
ACHN renal = tested on: ACHN renal
SR leukemia = tested on: SR leukemia
HS 578T breast = tested on: HS 578T breast

Compound	growth (SK-MEL-2 melanoma) [%]	growth (EKVX NSCLC) [%]	growth (SN12C renal) [%]	growth (UO-31 renal)	growth (TK-10 renal)	growth (CAKI-1 renal)	growth (A498 renal)	growth (CCRF-CEM leukemia)	growth (MOLT-4 leukemia) [%]	growth (RPMI-8226 leukemia) [%]	growth (OVCAR-8 ovarian) [%]	growth (OVCAR-5 ovarian) [%]	growth (OVCAR-4 ovarian) [%]	growth (SK-OV-3 ovarian)	growth (IGROV1 ovarian) [%]	growth (OVCAR-3 ovarian)	growth (NCI/ADR-RES ovarian)	growth (ACHN renal) [%]	growth (SR leukemia)	growth (HS 578T breast) [%]
COc1nccc2c(Sc3ccccc3)nc(N)nc12	101	117	105	75.3%	103%	106%	76.2%	97.7%	94.5	93.2	101	107	99.7	114%	114	119%	106%			
Clc1ccc(-c2cnc3nonc3n2)s1	93.6	107	92.6	64%	103%		93.9%	11.3%	47.2		67.3	91.5	89.9	98.1%	71.3	23.1%	98.5%	81.9	38.4%	90.3
CC[C@H](C)[C@H](N)C(=O)O	109	107	101	83.9%	121%		91%		116	104	107	97.7	109	107%	106	111%	104%	103	90.7%	91.7
C[Si](C)(C)C(c1ccccc1)c1ccccc1	127	109	102	82.3%	108%	86.2%	99.7%	79.4%	81.8	91.6	102	110	109	98.4%	97.1	113%	98.9%			98.9
CCOC(=O)Cc1cc(Br)c(OCc2ccccc2)c(Br)c1	94.8	90.9	88.9	80.5%	96.8%	77.2%	109%	95.4%	77.2		95.5	85	94.5	109%	85.6	113%	102%		84.5%	101
CCSc1cnnc2ccccc12	115	98.9	103	94.3%	116%	95.3%	89.3%	97.2%	89.7	111	104	103	103	109%	128	121%	104%		94.2%	117
O=C(CSc1nc2c(n1Nc1ccccc1)-c1ccccc1SC2)Nc1nccs1	102	89.3	95.3	63.1%	120%	73.7%	77%	84.5%	82.5	90.7	97.3	103	102	109%	91.4	98.6%	90.4%		82.7%	93.5
O=C1/C=C/[C@@H](O)[C@@H]2C[C@@H](O)C[C@H]2/C=C/CCC[C@H]([C@@H](O)CO)O1	98.4	96.6	102	68.3%	121%		64%	101%	103	112	82	98.5	72.8	91.6%	98.5	86.7%	90.1%	109		53.5
Cc1ccccc1C1CC(=O)c2ccccc2C1C (stereo not given)	120	101	99.1	82.1%	105%	106%	88.5%	95.2%	93.5	93.8	106	97.2	101	105%	123	116%	108%		78.7%	98.9
CCNC(=O)c1ccc2c(c1)nc(-c1ccc(Cl)cc1)n2-c1cc(C(C)(C)C)[nH]n1	46.6	42.8	76.4	37.5%	89.7%	18.5%	57.9%	34.3%	20.9	76.5	77.1	63.9	70.9	26.9%	47.7	21.5%	9.67% (active)		-11.8% (active)	59.7
COC(=O)C(Br)(C(=O)OC)C(Br)C(Br)C(Br)c1ccccc1 (stereo not given)	83.6	105	96.7	-8.98% (active)	-45.2% (active)	-69.6% (active)	101%	0.438% (active)	50.1	106	73.1	126	83.6	102%	39.1	-37% (active)	104%		47.6%	114
CCC1N=C(N)N=C(N)N1c1ccc(Cl)cc1 (stereo not given)	100	68.4	96.9	89%	97%	96.3%	77.1%	107%	79.6	87.5		119	103	108%	66.6	104%			88.9%	97
COc1ccc2c(c1)OC1=C(C(=O)OC1)C2c1cc(OC)c2c(c1)OCCO2 (stereo not given)	41.3	55.5	27.5	46.2%	76.2%		-1.6% (active)	15%	20.8	25	20.7	32.4	48	-2.33% (active)	19.3	-30.4% (active)	13.9%	27.8		29.6
NS(=O)(=O)c1ccc(CCn2c(SCC(=O)N/N=C/c3cc4ccccc4[nH]3)nc3ccccc3c2=O)cc1	25.7	85.3	73.4	67%	102%	82.5%	102%	35%	23.1		40.5	113	68.7	95.4%	65.4	68.6%	99.8%		26.4%	64.6
CCOC(=O)C1C(=O)C=C(c2cc(OC)c(OC)c(OC)c2)CC1c1sc(N(C)Cc2ccccc2)nc1Cl (stereo not given)	71.9	63.3	80.6	53%	87.4%		86.1%	82%	58.7		82	101	86.8	85.2%	95.6	91.6%	86.3%	86.8	80.8%	55.9
O=C(Nc1cccc(C2=NCCN2)c1)c1ccc(N=Nc2ccc(C(=O)Nc3cccc(C4=NCCN4)c3)cc2)cc1		62.6	49.9	72.8%	40.2%	90.7%	66.3%		80.9		37.5	76.6		77.3%	58.8	77.4%	100%	52.4	87.5%	65.2
C[N+](C)(C)CCCCCCCCCC[N+](C)(C)C		96.3	85.9	96.1%		104%	123%	72.4%	99.4	96	98.7	117	87.2	106%	91.5	105%	98.4%	112		
